Among the test systems are SR leukemia; RPMI-8226 leukemia; OVCAR-8 ovarian; OVCAR-5 ovarian; SK-OV-3 ovarian; IGROV1 ovarian; OVCAR-3 ovarian; NCI/ADR-RES ovarian; T-47D breast; BT-549 breast; SW-620 colon; MCF7 breast; HCT-116 colon; HCC-2998 colon; KM12 colon; HS 578T breast; MDA-MB-435 melanoma.
What all share (assay): NCI-60 one-dose screen, 48 h (100 = growth as untreated, 0 = no growth, -100 = all killed)
What all share (conditions): 10 µM unless noted

This is part of a sample that, as a whole, favours compounds with a hit. Of some 83,000 tested, about 20% had one in any assay.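 Method: cells in 96-well plates; compound added at one concentration; 48 h incubation; percent growth measured; values under 10 scored active.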 Values without a mark were called inactive. The source made the active and inactive calls.

For the compound `CC(=O)O[C@H]1CC[C@]2(C)[C@H]3CC=C4[C@@H]5CC(C)(C)CC[C@]5(C(=O)OCC(COC(=O)C(Cl)Cl)(COC(=O)C(Cl)Cl)NC(=O)C(Cl)Cl)CC[C@@]4(C)[C@]3(C)CC[C@H]2C1(C)C`, the growth with SR leukemia is 60.3%; in the test on RPMI-8226 leukemia it was 33.5%; in the test on OVCAR-8 ovarian, 68.5%; in the test with OVCAR-5 ovarian, 86.1%; with SK-OV-3 ovarian, 86.1%; with IGROV1 ovarian, 89.5%. In addition, the growth in the test on OVCAR-3 ovarian was 67%; in the test on NCI/ADR-RES ovarian, 78%; in the test on T-47D breast, 32.7%; with BT-549 breast, 75.2%; in the test with SW-620 colon, 79.4%; in the test with MCF7 breast, 41.9%. The growth was 26.7% in the test on HCT-116 colon, 86.9% with HCC-2998 colon and 52.2% in the test with KM12 colon.

As for `Nc1c(C(=O)Nc2ccccc2)sc2nc3c(cc12)C(=O)CCC3`, the growth in the test with SR leukemia is 21.9%; with RPMI-8226 leukemia, 30.2%; in the test with OVCAR-8 ovarian, 39.9%; in the test on OVCAR-5 ovarian, 59.9%; with SK-OV-3 ovarian, 19.7%; in the test with IGROV1 ovarian it was 36.4%. Besides, the growth was -19.4% (active) with OVCAR-3 ovarian; 37.5% in the test on HS 578T breast; -6.39% (active) with NCI/ADR-RES ovarian; 47.1% with T-47D breast; 65.7% in the test with BT-549 breast; -5.95% (active) with MDA-MB-435 melanoma. In addition, the growth with SW-620 colon was 27.2%; with MCF7 breast, 19.6%; in the test with HCT-116 colon it was 23.6%; in the test with HCC-2998 colon, 21.9%; in the test with KM12 colon, 19.9%.

As to `CCC1=CC2CN(C1)Cc1c([nH]c3ccccc13)[C@@](C(=O)OC)(c1cc3c(cc1OC)N(C)[C@H]1[C@@](O)(C(=O)OC)[C@H](OC(C)=O)[C@]4(CC)C=CCN5CC[C@]31[C@@H]54)C2` (some centres not stated), the growth was 6.9% (active) in the test with SR leukemia; 31.4% with RPMI-8226 leukemia; 21.3% in the test on OVCAR-8 ovarian; 15.6% in the test on OVCAR-5 ovarian; 7.75% (active) in the test with SK-OV-3 ovarian; 35.7% in the test on IGROV1 ovarian. Further, the growth with OVCAR-3 ovarian is -29.6% (active); in the test with NCI/ADR-RES ovarian, -16.1% (active); in the test on T-47D breast, 76.1%; in the test on BT-549 breast, -27.2% (active); with MDA-MB-435 melanoma it was 2.28% (active); in the test on SW-620 colon it was 29.1%. Further, the growth is 8.05% (active) with MCF7 breast, -9.83% (active) in the test with HCT-116 colon, -36% (active) with HCC-2998 colon and 0.29% (active) with KM12 colon.

As to `Cc1ccc(C)c2c1SC1=NNC(Oc3ccc(Cl)cc3)=C(C#N)C(=N)N12`, the growth in the test on SR leukemia was 113%; in the test with RPMI-8226 leukemia it was 98.7%; in the test on OVCAR-8 ovarian, 108%; in the test on OVCAR-5 ovarian, 111%; with SK-OV-3 ovarian, 95.7%; with IGROV1 ovarian, 87.8%. The growth in the test with OVCAR-3 ovarian is 110%; in the test with HS 578T breast it was 103%; in the test on NCI/ADR-RES ovarian, 105%; in the test on T-47D breast, 84.4%; in the test on BT-549 breast, 107%; in the test with MDA-MB-435 melanoma, 113%. The growth in the test with SW-620 colon was 104%; with MCF7 breast it was 89.5%; with HCT-116 colon, 108%; in the test on HCC-2998 colon, 105%; with KM12 colon, 109%.

As for `Cc1ccc(NC(=O)c2sc3nc4c(cc3c2N)C(=O)CCC4)cc1Cl`, the growth with SR leukemia was 105%; with RPMI-8226 leukemia it was 105%; in the test with OVCAR-8 ovarian, 103%; in the test on OVCAR-5 ovarian, 101%; in the test on SK-OV-3 ovarian, 114%; in the test on IGROV1 ovarian it was 106%. Moreover, the growth in the test with OVCAR-3 ovarian was 113%; with HS 578T breast, 113%; in the test with NCI/ADR-RES ovarian, 104%; with T-47D breast, 105%; with BT-549 breast it was 115%; in the test on MDA-MB-435 melanoma, 99.2%. Further, the growth in the test on SW-620 colon was 113%; in the test with HCT-116 colon, 105%; in the test on HCC-2998 colon, 103%; in the test with KM12 colon, 116%.

Take `CCN(CC)CCNC(=O)C(F)(F)C(F)(F)C(F)(F)F`: the growth is 106% in the test with SR leukemia; 107% in the test on RPMI-8226 leukemia; 114% in the test on OVCAR-8 ovarian; 99.2% with OVCAR-5 ovarian; 101% in the test with SK-OV-3 ovarian; 138% in the test with IGROV1 ovarian. Also, the growth in the test on OVCAR-3 ovarian is 109%; with HS 578T breast it was 96.7%; with NCI/ADR-RES ovarian, 113%; in the test with T-47D breast, 110%; in the test on BT-549 breast it was 98.7%; in the test on MDA-MB-435 melanoma, 109%. Further, the growth with SW-620 colon is 104%; in the test on MCF7 breast, 108%; in the test on HCT-116 colon, 96.2%; with HCC-2998 colon, 105%; in the test with KM12 colon it was 101%.

Regarding `CCOC(OCC)c1cnc2nc(NC(C)=O)[nH]c(=O)c2n1`, the growth in the test with SR leukemia is 99.9%; in the test with RPMI-8226 leukemia, 106%; in the test with OVCAR-8 ovarian it was 102%; in the test on OVCAR-5 ovarian it was 101%; with SK-OV-3 ovarian, 106%; in the test on IGROV1 ovarian it was 101%. In addition, the growth in the test on OVCAR-3 ovarian was 113%; in the test with HS 578T breast it was 102%; in the test on T-47D breast, 99.9%; with BT-549 breast it was 112%; in the test on MDA-MB-435 melanoma, 105%; in the test on SW-620 colon, 103%. The growth in the test on MCF7 breast is 96.4%; in the test with HCT-116 colon it was 102%; with HCC-2998 colon it was 107%; in the test on KM12 colon, 108%.

Take `COc1ccccc1CNCCCN1C(=O)c2ccc3c4c(ccc(c24)C1=O)C(=O)N(CCCOCCCCOCCCN)C3=O`: the growth in the test with SR leukemia is 7.67% (active); with RPMI-8226 leukemia, -5.62% (active); in the test with OVCAR-8 ovarian, -14.6% (active); in the test with OVCAR-5 ovarian, -55.9% (active); with SK-OV-3 ovarian, 25.3%; with IGROV1 ovarian, -51.8% (active). In addition, the growth is -95% (active) in the test with OVCAR-3 ovarian; 19.1% in the test with HS 578T breast; -8.07% (active) with NCI/ADR-RES ovarian; 27.4% in the test on BT-549 breast; -84.6% (active) in the test on MDA-MB-435 melanoma; -60.6% (active) in the test on SW-620 colon. The growth in the test with MCF7 breast was -69.6% (active); with HCT-116 colon it was -68.7% (active); in the test on HCC-2998 colon it was -53.5% (active); with KM12 colon it was -59% (active).

Regarding `C[N+](C)(C)CC(=O)N/N=C\c1ccco1`, the growth is 81.2% in the test with SR leukemia; 103% in the test with RPMI-8226 leukemia; 102% in the test on OVCAR-8 ovarian; 97% in the test on OVCAR-5 ovarian; 103% with SK-OV-3 ovarian; 104% in the test on IGROV1 ovarian. In addition, the growth with OVCAR-3 ovarian was 114%; with HS 578T breast it was 99.4%; in the test on NCI/ADR-RES ovarian, 111%; in the test on T-47D breast, 97.7%; in the test with BT-549 breast it was 104%; in the test with MDA-MB-435 melanoma, 107%. Besides, the growth in the test with SW-620 colon was 98.9%; with MCF7 breast, 88.6%; in the test with HCT-116 colon, 101%; in the test on HCC-2998 colon it was 110%; in the test on KM12 colon it was 96.8%.

The values are drawn from PubChem BioAssay (NCI).
